The text below walks through data of PMC10726135, “HNF4α isoforms regulate the circadian balance between carbohydrate and lipid metabolism in the liver”.

The full ranking holds about 18,000 sequences; the median of “log2 normalized intensity” is about 0.39, and the highest 2% start at about 6.6. Shown is part of a subset that was picked to be rich in the highest values.

The target of this experiment is T1, HNF4alpha2 (COS-7 nuclear extract) (Homo sapiens, UniProt P41235 1-474).
T1 sequence: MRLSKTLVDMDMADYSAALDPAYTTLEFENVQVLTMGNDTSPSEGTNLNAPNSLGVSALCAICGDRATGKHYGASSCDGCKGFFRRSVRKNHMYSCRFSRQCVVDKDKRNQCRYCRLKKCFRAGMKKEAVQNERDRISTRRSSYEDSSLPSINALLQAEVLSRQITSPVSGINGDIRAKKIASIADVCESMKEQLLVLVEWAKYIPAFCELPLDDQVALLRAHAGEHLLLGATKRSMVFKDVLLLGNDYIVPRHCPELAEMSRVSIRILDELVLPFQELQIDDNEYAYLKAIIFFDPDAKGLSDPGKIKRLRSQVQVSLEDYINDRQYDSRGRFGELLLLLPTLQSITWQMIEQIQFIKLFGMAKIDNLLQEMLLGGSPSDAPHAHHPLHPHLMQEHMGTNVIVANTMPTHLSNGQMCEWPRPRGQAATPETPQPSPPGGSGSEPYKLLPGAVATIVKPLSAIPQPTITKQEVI
Put plainly: protein-binding microarray; COS-7 nuclear extract on double-stranded Agilent 4x180k PBM; binding buffer, salt, pH and temperature not given in the material; high values mean tight binding. Particulars: chain copies: 2; label: 3' end of strand 1 on the slide; dsDNA, one strand shown. The method, boiled down: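 Binding signal is the background-corrected, normalized gProcessedSignal calculated by Agilent software. It was measured by applying nuclear extracts of COS-7 cells transiently transfected with a human HNF4α isoform expression vector to a custom Agilent SurePrint G3 4x180k array of ~44,000 double-stranded ~60-nt test sequences in quadruplicate, then imaging bound HNF4α on an Agilent G2565CA scanner at 2-µm resolution.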
On to “CCTAAGCCTTATTATCTGCTTTTATGACCTGCCTAGGGAGATTAGAGTATCGGTCGA”, for which the binding signal stood at 3.06 log2 normalized intensity.
On to “ACACCAGGCCCTCGGCATCATGCCCTTTGGGCCTAGGGAGATTAGAGTATCGGTCGA”, for which the binding signal came to 3.91 log2 normalized intensity.
In the case of “AAGCACATACTTCTTCCTGTTTGACCTTCGGCCTAGGGAGATTAGAGTATCGGTCGA” it was 5.02 log2 normalized intensity; in that of “GACAGCTGGGCCCTGCCTGACCTGCCCTTTGCCTAGGGAGATTAGAGTATCGGTCGA”, 4.42 log2 normalized intensity.
On to “TGCCCTTTGCCCTCACTGGTAGAAGGCAGCGCCTAGGGAGATTAGAGTATCGGTCGA”, for which the binding signal was 4.58 log2 normalized intensity.
In the case of “CAAGGGTCAGTTCATTAAAAAAAAAAAAAAGCCTAGGGAGATTAGAGTATCGGTCGA” it was 1.19 log2 normalized intensity; in that of “AATCCCCTTCAAGTCTGAGATGAAGAGGCCGCCTAGGGAGATTAGAGTATCGGTCGA”, 0.649 log2 normalized intensity.
With “GATCAAAGGTCGGTTTTAGGACAACATGAGGCCTAGGGAGATTAGAGTATCGGTCGA” the figure was 4.52 log2 normalized intensity.
On to “TTCCCTCATGATTTAGTAAGTTCAAGAAGAGCCTAGGGAGATTAGAGTATCGGTCGA”, for which the binding signal was found to be 0.956 log2 normalized intensity.
On to “GAGGCCAGTTTGACCTTTGCATTCTTACCCGCCTAGGGAGATTAGAGTATCGGTCGA”, for which the binding signal turned out to be 5.97 log2 normalized intensity.
As to “AGGACTTTGGACCGTCTTGTGGATCCTTGGGCCTAGGGAGATTAGAGTATCGGTCGA”, the binding signal was found to be 4.73 log2 normalized intensity.
For “GATAAAGCAGGTTGTACCTTGACCCAAGAAGCCTAGGGAGATTAGAGTATCGGTCGA”, the binding signal is 4.88 log2 normalized intensity.
On to “TTGACCTTCTCTGTTAACCCTTTGCAGCCCGCCTAGGGAGATTAGAGTATCGGTCGA”, for which the binding signal is 2.61 log2 normalized intensity.
Regarding “ACTGCTTACCCTGCAGTGTGACCTTTGCCTGCCTAGGGAGATTAGAGTATCGGTCGA”, the binding signal came to 7.83 log2 normalized intensity.
As to “ACTCAGGCATTCTGACCTTTGTCTCCAGGCGCCTAGGGAGATTAGAGTATCGGTCGA”, the binding signal was determined as 5.69 log2 normalized intensity.
With “ATATTTTCTTTGTGCTATTTTTGGCTTGGTGCCTAGGGAGATTAGAGTATCGGTCGA” the figure was 2.13 log2 normalized intensity; with “GGGGTCAAAGTCCCCTGAGCTTGAGTCCATGCCTAGGGAGATTAGAGTATCGGTCGA”, 5.36 log2 normalized intensity.
“CAGATGTTTCTGCAAGCACACTGTCCTGCTGCCTAGGGAGATTAGAGTATCGGTCGA”: the binding signal is -0.824 log2 normalized intensity.
In the case of “TGGCTAAGACAGGGGCTATTTCTGACCTTTGCCTAGGGAGATTAGAGTATCGGTCGA”, the binding signal is 6.5 log2 normalized intensity.
As to “TATCTTTGGAGAATGCCTTTTGTGTAGGAGGCCTAGGGAGATTAGAGTATCGGTCGA”, the binding signal was 1.64 log2 normalized intensity.
With “TCAAAGGTCAGAAAAAGCTGACGCCCCACCGCCTAGGGAGATTAGAGTATCGGTCGA”, the binding signal came to 3.28 log2 normalized intensity.
With “CATGGGTCTCTTCCTCAGTTTGTTCTTGGGGCCTAGGGAGATTAGAGTATCGGTCGA”, the binding signal came out at 1.18 log2 normalized intensity.
With “GAAAAGGCCTGACCTTTGCCCTCTGGCCCTGCCTAGGGAGATTAGAGTATCGGTCGA” the figure was 9.1 log2 normalized intensity.
For “TCTCTCTCTCTTTCTTCCCCCACTCCAAGTGCCTAGGGAGATTAGAGTATCGGTCGA”, the binding signal was determined as 5.09 log2 normalized intensity.
In the case of “CTAATGGAGAGGATGGGGACAAAGGTCAAGGCCTAGGGAGATTAGAGTATCGGTCGA” it was 7.24 log2 normalized intensity; in that of “GGGTCATGGAGCTGGAGGGCAAAGGTCAGAGCCTAGGGAGATTAGAGTATCGGTCGA”, 7.97 log2 normalized intensity; in that of “GACCAGGTTGTGAGGGAGGGCACAGGCAACGCCTAGGGAGATTAGAGTATCGGTCGA”, -0.298 log2 normalized intensity.
Regarding “AGCAGGCAGAGGTCAATGTCCACACCCCAGGCCTAGGGAGATTAGAGTATCGGTCGA”, the binding signal turned out to be 4.6 log2 normalized intensity.
As to “CTGCCAAATATTGGGCAATGCTAGGTCTTTGCCTAGGGAGATTAGAGTATCGGTCGA”, the binding signal was -0.788 log2 normalized intensity.
For the sequence “GGGGAGGTCAACCAGGGAAATTACCCTCTAGCCTAGGGAGATTAGAGTATCGGTCGA”, the binding signal stood at -0.241 log2 normalized intensity.
“AAAGCTGGCTGGCGGCTAGTGTACAGGTGAGCCTAGGGAGATTAGAGTATCGGTCGA”: the binding signal was 1.06 log2 normalized intensity.
As to “AGCTCGCTCAGCTGGTTGCCCCTTTGACCCGCCTAGGGAGATTAGAGTATCGGTCGA”, the binding signal was 7.89 log2 normalized intensity.
As for “CAAATAAACCTTTGACCAATTGACCCTATCGCCTAGGGAGATTAGAGTATCGGTCGA”, the binding signal came out at 3.78 log2 normalized intensity.
On to “ACCCCACGGAGCTGCCTCACATGAGCTAGAGCCTAGGGAGATTAGAGTATCGGTCGA”, for which the binding signal is -0.873 log2 normalized intensity.
Take “CTGTCACACTTGCCCTTTGCCCTCACTGGTGCCTAGGGAGATTAGAGTATCGGTCGA”: the binding signal was found to be 7.1 log2 normalized intensity.
With “CTGACCTCTTTTGGATTTTTCCATATCTGTGCCTAGGGAGATTAGAGTATCGGTCGA”, the binding signal came out at 1.74 log2 normalized intensity.
Regarding “CTCCTGACCTTTGGACTTGATAGAGTTTAAGCCTAGGGAGATTAGAGTATCGGTCGA”, the binding signal amounted to 7.57 log2 normalized intensity.
For the sequence “ACGTCTGTTAACCAAGATACTGGGTCAGAGGCCTAGGGAGATTAGAGTATCGGTCGA”, the binding signal was 1.11 log2 normalized intensity.
“CGGGAGGCAAGATAAGGGTAATCACCCCCAGCCTAGGGAGATTAGAGTATCGGTCGA”: the binding signal is 2.34 log2 normalized intensity.
In the case of “GGACCGCAGGGGGCTCCCGGACCCTGACTCGCCTAGGGAGATTAGAGTATCGGTCGA”, the binding signal stood at 0.458 log2 normalized intensity.
Consider “GAGAGAGAGAGAGGTGGGCAAAGGTCTCAAGCCTAGGGAGATTAGAGTATCGGTCGA”, for which the binding signal came out at 2.55 log2 normalized intensity.
With “TGTGCAGCTTTGTGTAAAACTTCAAAGAAGGCCTAGGGAGATTAGAGTATCGGTCGA”, the binding signal is -0.427 log2 normalized intensity.
In the case of “GCCTAAGCAGGGCTAGACTTTAACCCCCTTGCCTAGGGAGATTAGAGTATCGGTCGA” it was 5.53 log2 normalized intensity.
